Key:
Assay in all cases: PBM binding z-score (relative to random genomic background probes); higher = stronger binding; sequences stand for … in GC…GCGATTGACAGCGTAGAATGAAGG
[1] = tested on: FXR:RXRa (NR concentration 270 nM, RXRa partner concentration 90 nM)
How it was run: (§1)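 Scanned fluorescence from custom Agilent 4×180K protein-binding microarrays was regression-normalized. Binding z-scores use random background probes as reference. Ligand-free nuclear receptor dimers were incubated on the arrays for 1 h and detected with antibodies against each partner (one per run).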

[2] = tested on: LXRa:RXRa (NR concentration 270 nM, RXRa partner concentration 90 nM)
How it was run: as §1

[3] = tested on: LXRa homodimer (NR concentration 270 nM)
How it was run: as §1

[4] = tested on: LXRb:RXRa (NR concentration 270 nM, RXRa partner concentration 90 nM)
How it was run: as §1

[5] = tested on: LXRb homodimer (NR concentration 270 nM)
How it was run: as §1

[6] = tested on: PPARa:RXRa (NR concentration 270 nM, RXRa partner concentration 90 nM)
How it was run: as §1

[7] = tested on: PPARg:RXRa (NR concentration 180 nM, RXRa partner concentration 90 nM)
How it was run: as §1

[8] = tested on: PPARg:RXRa 270nM:90nM, anti-RXR (NR concentration 270 nM, RXRa partner concentration 90 nM)
How it was run: as §1

[9] = tested on: PPARg:RXRa 30nM:10nM, anti-RXR (NR concentration 30 nM, RXRa partner concentration 10 nM)
How it was run: as §1

[10] = tested on: PPARg:RXRa 90nM:30nM, anti-RXR (NR concentration 90 nM, RXRa partner concentration 30 nM)
How it was run: as §1

| Sequence | PBM binding z-score [1] | PBM binding z-score [2] | PBM binding z-score [3] | PBM binding z-score [4] | PBM binding z-score [5] | PBM binding z-score [6] | PBM binding z-score [7] | PBM binding z-score [8] | PBM binding z-score [9] | PBM binding z-score [10] |
| --- | --- | --- | --- | --- | --- | --- | --- | --- | --- | --- |
| ATCTCTAGGTAAAGTTCAGTGGAAGATCGATAGA | 1.56 | 2.02 | 1.68 | 1.29 | 1.27 | 2.23 | 2.75 | 3.85 | 2.32 | 3.46 |
| CCGACTGGCGCATAAGGTTACCATAAGCCAGCCC | 0.387 | 1.91 | -0.184 | 0.848 | -0.921 | 0.659 | 0.557 | 0.0532 | -0.553 | -0.235 |
| CCGACTGGGGCAAAGGTTAACATACTCAGTACGA | 2.41 | 2.19 | 0.28 | 2.96 | -0.551 | 6.17 | 11.3 | 9.21 | 9.81 | 10.1 |
| CGTCCAAGGTCAGAGAGGTCAGCGAATGCCGAGT | 6.38 | 5.44 | 3.27 | 4.32 | 0.249 | 5.09 | 4 | 4.67 | 0.981 | 3.07 |
| ATCTCTAGGTACGACTCAGTTCAGTGAAGAACGC | 0.373 | 0.42 | 0.735 | 0.686 | 1.15 | 0.0584 | 0.161 | 0.105 | 0.235 | -0.098 |
| CCTACTGGGCCAATCAGAGGTCATTGATCATATG | 2.78 | 4.24 | 7.72 | 3.78 | 0.545 | 3.87 | 2.45 | 3.15 | 1.12 | 2.29 |
| TTACCAAGGTGAGCTGAGGTCGTTGAGCCAACTC | 1.91 | 1.27 | -0.402 | 0.809 | -1.19 | 1.84 | -0.225 | 0.876 | -0.207 | 0.236 |
| GCGACTGGGGCATCACCAGGTTACCATAACTTAA | -0.25 | -0.178 | -0.0644 | 0.637 | -0.712 | 1.02 | 1.1 | 0.672 | -0.379 | 0.216 |
| GCTTACGGGTCAAGGGTTATAGCATGAATAGAAT | 7 | 4.33 | -0.0628 | 4.68 | 0.59 | 6.34 | 9.43 | 7.41 | 6.16 | 8.05 |
| CGTCCAAGGGCAAGGTCAGTGAAAGAGACTCGAA | 1.95 | 1.58 | -0.119 | 1.22 | -0.836 | 2.75 | 0.977 | 1.31 | -0.324 | 0.436 |
| ACAGACAGGTGATGAAGGTAACACAGGCTATCAT | 0.124 | 0.0165 | -0.085 | 0.319 | -0.129 | 0.346 | 1.05 | 0.295 | 0.205 | 0.465 |
| CGAACGAGGGCATGAGTTGATTGCAAATGCCGAT | 0.319 | 0.271 | -0.529 | -0.0625 | -0.873 | 1.14 | 1.26 | 1.58 | 0.205 | 1.08 |
| TCGAGTAGGTTACCAATGGGGCCTTCAGCTTTCT | -0.184 | 0.128 | -0.933 | -0.0136 | -1.01 | 0.918 | -0.264 | 0.957 | 0.922 | 0.958 |
| GATATTAGTTGAAAGGGCAACCGAATGATTCTCG | 0.693 | 1.12 | 0.566 | 1.26 | 0.285 | 2.63 | 2.9 | 4.65 | 2.47 | 4.54 |
| ATACCAAGGTGATAGTGAGGTCGTTGATACTAAC | 1.53 | 1.39 | 0.943 | 1.4 | 0.0823 | 1.81 | 0.759 | 0.98 | 0.458 | 0.738 |
| AGAACGAGGGCAATGAGCTGATAGCACGGGTGGC | 0.394 | 0.368 | -0.433 | -0.35 | -0.559 | 1.4 | 1.29 | 0.822 | -0.0771 | 0.27 |
| CCTATTAGTTGACCATGAGGGCAACCGAAGCTCG | 1.01 | 0.684 | 0.747 | 0.619 | 0.6 | 0.652 | 0.438 | 0.373 | -0.175 | 0.282 |
| TCATATAGGTAAATGCTAGGGGAAAGTCCGATCT | 0.958 | 0.949 | 0.455 | 0.865 | 0.134 | 1.21 | 0.788 | 2.13 | 3.88 | 3.25 |

| Sequence | PBM binding z-score [1] | PBM binding z-score [2] | PBM binding z-score [3] | PBM binding z-score [4] | PBM binding z-score [5] | PBM binding z-score [6] | PBM binding z-score [7] | PBM binding z-score [8] | PBM binding z-score [9] | PBM binding z-score [10] |
| --- | --- | --- | --- | --- | --- | --- | --- | --- | --- | --- |
| TCTAGTTGGTCAAAGGTCGCACACTCGAAATGCG | 2.96 | 2.82 | 0.642 | 2.92 | 0.553 | 5.33 | 10.3 | 9.2 | 10.5 | 10.8 |
| GCGCCTGGGGCAAAGCAGGTTACCATAAGGTTGG | 0.19 | -0.148 | -0.679 | -0.341 | -1.26 | 0.474 | 0.0826 | -0.405 | -0.693 | -0.771 |
| CCTTACGGGTCACTGACAGGTGATAGCATTTGGA | 6.8 | 5.19 | 0.411 | 4.32 | -0.315 | 5.68 | 4.86 | 4.97 | 1.83 | 4 |
| ACAGACAGGTGAGGGAAGGTAACTCAGCTGGACG | 0.596 | 0.155 | -0.368 | -0.181 | -0.443 | 0.389 | 0.791 | -0.0319 | -0.39 | -0.182 |
| GCTGCTAGGTCAACTGATGGTCAGCTCAAGCTCG | 4.04 | 3.02 | 0.195 | 2.03 | 0.0529 | 3.43 | 2.32 | 2.98 | 0.574 | 1.74 |
| TCAGACAGGGGAAGGTAACTCAGGTACGCAGTCG | 0.82 | 1.65 | 0.166 | 1.3 | 0.859 | 0.994 | 0.622 | 2.06 | 3.77 | 2.68 |
| GATACAGGGTCAGCTAGAGGCCAGATTATGGAAA | 4.25 | 2.85 | -0.166 | 2.68 | -0.373 | 4.42 | 3.59 | 3.18 | 0.899 | 1.88 |
| ATCGAAAGGTCGTGAGGTGAGTATACAGAAAGGC | 5.57 | 4.25 | 0.175 | 3.13 | 0.435 | 4.95 | 4.06 | 4.39 | 1.92 | 3.28 |
| CAAACTGGGTCAAGGTCAAAGTCGGTTTGTGCCA | 6.14 | 4.7 | 2.42 | 4.41 | 0.882 | 5.96 | 9.55 | 7.65 | 6.43 | 7.63 |
| TCTTGTAGATCAAAGGTTAAGCAAGCCGAAGCCT | 1.32 | 2.21 | 0.224 | 2.12 | -0.28 | 5.08 | 8.51 | 8.42 | 9.42 | 9.87 |
| GTTAGTTGGTCAGTAAAAGGTCACACACCGGTCG | 3.73 | 4.28 | 5.17 | 3.94 | 1.41 | 4.6 | 3.42 | 4.81 | 2.66 | 4.18 |
| GCTATTAGTTGAAAGGGCAACCTAATGATTCTCG | 0.451 | 0.673 | 0.238 | 1.08 | -0.393 | 2.38 | 2.46 | 4.31 | 2.24 | 4.3 |
| AGAATGTGGTTACCAAAGATCAGGGAAACGCTTG | -0.517 | 0.7 | -0.272 | -0.139 | -0.442 | -0.0504 | 0.469 | 0.425 | 0.333 | 0.271 |
| TCATATAGGTAAAAGTTGAAAGTCGGTGTGGTAA | 1.54 | 1.21 | 0.41 | 1.21 | -0.0163 | 4.24 | 7.51 | 7.35 | 7.31 | 8.17 |
| CCTTACGGGTCACTCACAGGTTATAGCATTTGGA | 4.95 | 4.32 | 0.653 | 3.67 | 0.243 | 5.1 | 4.15 | 3.82 | 1.29 | 2.78 |
| AATACAGGGTCACTAGGGCAGAGTAGGTACGAAT | 6.65 | 5.17 | 1.38 | 4.23 | 1.51 | 5.86 | 8.85 | 6.78 | 3.79 | 6.46 |
| GCTATTAGTTTAAAGGGCAACCGAATGATTCTCG | 0.917 | 1.13 | 0.643 | 1.42 | 0.922 | 2.44 | 2.98 | 4.5 | 2.59 | 4.67 |

From the supplement of paper PMC6555819
